From PubChem BioAssay (NCI)
Where “and” joins values, the source holds several entries; their conditions need not be identical. Identical values can stand only once. About 83,000 compounds went through this panel and 20% of them were active in at least one assay; those are over-represented in the sample as a whole.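 The endpoint reported here, percent growth, reads 100 for growth as untreated, 0 for no net growth and -100 for all cells dead.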 Calls of active or inactive are those of the source. How the source made its calls: active means growth percent below 10; inactive means the rest.

Legend:
Assay in all cases: NCI-60 one-dose screen, 48 h (100 = growth as untreated, 0 = no growth, -100 = all killed)
Conditions in all cases: 10 µM unless noted
DU-145 prostate = tested on: DU-145 prostate
K-562 leukemia = tested on: K-562 leukemia
MALME-3M melanoma = tested on: MALME-3M melanoma
MDA-MB-231 breast = tested on: MDA-MB-231 breast
RXF 393 renal = tested on: RXF 393 renal
SF-268 CNS = tested on: SF-268 CNS
SF-295 CNS = tested on: SF-295 CNS
SF-539 CNS = tested on: SF-539 CNS
UACC-257 melanoma = tested on: UACC-257 melanoma
M14 melanoma = tested on: M14 melanoma

Measured: growth

ON=C(C1CCCCC1)C1CCCCC1
inactive: DU-145 prostate 107% | K-562 leukemia 108% | MALME-3M melanoma 91.9% | MDA-MB-231 breast 95.3% | RXF 393 renal 109% | SF-268 CNS 98.1% | SF-295 CNS 105% | SF-539 CNS 96.3% | UACC-257 melanoma 99.5% | M14 melanoma 109%

CC(=O)Oc1cc(C)c(OC(C)=O)c(C)c1C
inactive: DU-145 prostate 105% | K-562 leukemia 90.9% | MALME-3M melanoma 91.4% | MDA-MB-231 breast 91.4% | RXF 393 renal 125% | SF-268 CNS 107% | SF-295 CNS 107% | SF-539 CNS 101% | UACC-257 melanoma 105% | M14 melanoma 112%

Cc1cc2ccccc2c2cc3ccccc3cc12
inactive: DU-145 prostate 107% | K-562 leukemia 95.4% | MALME-3M melanoma 86.9% | MDA-MB-231 breast 79.9% | RXF 393 renal 97.7% | SF-268 CNS 100% | SF-295 CNS 96.9% | SF-539 CNS 92.6% | UACC-257 melanoma 99.6% | M14 melanoma 85.1%

CC(C)(C)OC(=O)c1ccc(NCc2cc(O)ccc2O)cc1
active: K-562 leukemia 3.17% | MALME-3M melanoma -40.2% | MDA-MB-231 breast -38.2% | RXF 393 renal -68.3% | SF-539 CNS -70.1% | UACC-257 melanoma -6.29%
inactive: DU-145 prostate 57% | SF-268 CNS 16.5% | SF-295 CNS 78.4% | M14 melanoma 44.5%

Nc1c(Cl)cc2c(c1Br)C(=O)c1ccccc1C2=O
inactive: DU-145 prostate 121% | K-562 leukemia 83.5% | MALME-3M melanoma 132% | MDA-MB-231 breast 83.3% | RXF 393 renal 110% | SF-268 CNS 108% | SF-295 CNS 104% | SF-539 CNS 84.6% | UACC-257 melanoma 108% | M14 melanoma 108%

CNc1ccc(O)cc1
inactive: DU-145 prostate 121% and 113% | K-562 leukemia 104% and 118% | MALME-3M melanoma 110% and 107% | MDA-MB-231 breast 104% and 98.9% | RXF 393 renal 95.6% and 114% | SF-268 CNS 121% and 113% | SF-295 CNS 101% | SF-539 CNS 104% and 107% | UACC-257 melanoma 91.5% and 115% | M14 melanoma 118% and 113%

CCC(=O)Oc1ccc(OCc2ccccc2)cc1
inactive: DU-145 prostate 96.9% and 88.9% | K-562 leukemia 86% and 88.4% | MALME-3M melanoma 107% and 86.6% | MDA-MB-231 breast 60.1% and 68.4% | RXF 393 renal 94% and 100% | SF-268 CNS 75% and 85.5% | SF-295 CNS 95.4% and 75.9% | SF-539 CNS 56.2% and 65.3% | UACC-257 melanoma 130% and 108% | M14 melanoma 101% and 77.3%

CCOC(=O)c1ccncc1
inactive: DU-145 prostate 104% | K-562 leukemia 99.3% | MALME-3M melanoma 113% | MDA-MB-231 breast 110% | RXF 393 renal 107% | SF-268 CNS 101% | SF-295 CNS 96.2% | SF-539 CNS 108% | UACC-257 melanoma 116% | M14 melanoma 102%

OCc1ccccc1F
inactive: DU-145 prostate 11.4% | K-562 leukemia 106% | MALME-3M melanoma 134% | MDA-MB-231 breast 86.3% | RXF 393 renal 77.5% | SF-268 CNS 95.8% | SF-295 CNS 72% | SF-539 CNS 101% | UACC-257 melanoma 107% | M14 melanoma 90.8%

CN1C2C=CC(=O)C1C1C(=O)N(c3ccccc3)C(=O)C12 (stereo not given)
inactive: DU-145 prostate 37.3% | K-562 leukemia 40.8% | MALME-3M melanoma 82.5% | MDA-MB-231 breast 93.9% | RXF 393 renal 59.1% | SF-268 CNS 74.1% | SF-295 CNS 99% | SF-539 CNS 66.5% | UACC-257 melanoma 81.8% | M14 melanoma 105%

C/C=C(/C(=O)NC(N)=O)C(C)C
inactive: DU-145 prostate 105% | K-562 leukemia 109% | MALME-3M melanoma 106% | MDA-MB-231 breast 114% | RXF 393 renal 171% | SF-268 CNS 87.2% | SF-295 CNS 108% | SF-539 CNS 115% | UACC-257 melanoma 104% | M14 melanoma 93.9%

CC(C)(C)OC(=O)NCCc1ccc(N)cc1
inactive: DU-145 prostate 103% | K-562 leukemia 101% | MALME-3M melanoma 95.8% | MDA-MB-231 breast 85.6% | RXF 393 renal 115% | SF-268 CNS 96.3% | SF-295 CNS 99.2% | SF-539 CNS 107% | UACC-257 melanoma 98.2% | M14 melanoma 104%

O=c1[nH]c(=S)[nH]n1C(=S)n1[nH]c(=S)[nH]c1=O
inactive: DU-145 prostate 110% | K-562 leukemia 98.8% | MALME-3M melanoma 102% | MDA-MB-231 breast 111% | RXF 393 renal 95.6% | SF-268 CNS 103% | SF-295 CNS 97.8% | SF-539 CNS 110% | UACC-257 melanoma 108% | M14 melanoma 105%

COc1cc(C2c3cc4c(cc3C(OC(=O)C[n+]3ccccc3)C3COC(=O)C23)OCO4)cc(OC)c1OC (stereo not given)
inactive: MALME-3M melanoma 59% | RXF 393 renal 41.1% | UACC-257 melanoma 55.1%
active: DU-145 prostate -40.1% | K-562 leukemia 6.79% | MDA-MB-231 breast -2.88% | SF-268 CNS 8.83% | SF-295 CNS 1.14% | SF-539 CNS -9.3% | M14 melanoma 7.72%

O=C(N=C1C(=O)C2(CCCCC2)C2(N=C(c3ccccc3)OC2=O)C12CCCCC2)c1ccccc1 (stereo not given)
inactive: DU-145 prostate 79% | K-562 leukemia 54.4% | MALME-3M melanoma 77.6% | MDA-MB-231 breast 74.4% | RXF 393 renal 69.5% | SF-268 CNS 77.8% | SF-295 CNS 77.3% | SF-539 CNS 82.3% | UACC-257 melanoma 67.7% | M14 melanoma 78%

O=COCCCc1ccccc1
inactive: DU-145 prostate 112% | K-562 leukemia 104% | MALME-3M melanoma 106% | MDA-MB-231 breast 100% | RXF 393 renal 108% | SF-268 CNS 103% | SF-295 CNS 106% | SF-539 CNS 102% | UACC-257 melanoma 86.5% | M14 melanoma 105%

Nc1nc(-c2ccccn2)cc(-c2cc(-c3ccccn3)nc(N)n2)n1
inactive: DU-145 prostate 119% | K-562 leukemia 114% | MALME-3M melanoma 109% | MDA-MB-231 breast 102% | RXF 393 renal 105% | SF-268 CNS 106% | SF-295 CNS 102% | SF-539 CNS 103% | UACC-257 melanoma 112% | M14 melanoma 100%

O=C(O)C(Cc1ccc(OS(=O)(=O)Cc2ccccc2)cc1)NS(=O)(=O)Cc1ccccc1 (stereo not given)
inactive: DU-145 prostate 101% and 108% | K-562 leukemia 105% and 101% | MALME-3M melanoma 95.8% and 136% | MDA-MB-231 breast 102% | RXF 393 renal 118% and 126% | SF-268 CNS 105% and 98% | SF-295 CNS 106% and 102% | SF-539 CNS 97.7% and 101% | UACC-257 melanoma 100% and 101% | M14 melanoma 113% and 100%

CC(=O)Oc1ccc(C(c2ccc(OC(C)=O)cc2)c2ccccn2)cc1
inactive: DU-145 prostate 96.8% and 106% | K-562 leukemia 89.6% and 99.2% | MALME-3M melanoma 100% and 107% | MDA-MB-231 breast 100% and 102% | RXF 393 renal 71.9% and 16.1% | SF-268 CNS 104% and 99.3% | SF-295 CNS 92.1% | SF-539 CNS 100% and 75.6% | UACC-257 melanoma 96.1% and 88.3% | M14 melanoma 95.1% and 69.3%

COc1ccc([N+](=O)[O-])cc1OC
inactive: DU-145 prostate 111% and 118% | K-562 leukemia 102% and 103% | MALME-3M melanoma 117% and 104% | MDA-MB-231 breast 111% and 108% | RXF 393 renal 114% and 104% | SF-268 CNS 100% and 108% | SF-295 CNS 102% and 105% | SF-539 CNS 93.9% and 98% | UACC-257 melanoma 90.1% and 95% | M14 melanoma 98.9% and 113%

O=[N+]([O-])c1ccc(N2CCN=N2)cc1
inactive: DU-145 prostate 88.2% | K-562 leukemia 63.6% | MALME-3M melanoma 106% | MDA-MB-231 breast 80.4% | RXF 393 renal 109% | SF-268 CNS 85.8% | SF-295 CNS 97.1% | SF-539 CNS 93.4% | UACC-257 melanoma 91.5% | M14 melanoma 82.7%

Cn1c(N)c(N=O)c(=O)n(C)c1=O
inactive: DU-145 prostate 108% and 102% | K-562 leukemia 86.8% and 108% | MALME-3M melanoma 115% and 90.9% | MDA-MB-231 breast 108% and 98.7% | RXF 393 renal 170% and 109% | SF-268 CNS 94.6% and 90.7% | SF-295 CNS 105% and 103% | SF-539 CNS 107% and 100% | UACC-257 melanoma 101% | M14 melanoma 100% and 96.7%

COc1ccc(CCNC(=S)NN)cc1OC
inactive: DU-145 prostate 106% | K-562 leukemia 101% | MALME-3M melanoma 124% | MDA-MB-231 breast 114% | RXF 393 renal 200% | SF-268 CNS 96% | SF-295 CNS 103% | SF-539 CNS 95% | UACC-257 melanoma 108% | M14 melanoma 104%
